# From PubChem BioAssay (Tox21)
# Results filed as inconclusive are left out. A call without a number means that no potency is given here. A number with no mark means an inactive call. Activity calls are given as the source filed them. The call rests on the fitted dose curve; in most records, active means well fitted cell-killing curve with a large enough effect in the repeat runs; inconclusive means weak or mixed curves, or effect the other way; inactive means flat fitted curve, though single readings scatter.
# Assay: qHTS assay to identify small molecule agonists of the constitutive androstane receptor (CAR) signaling pathway - cell viability counter screen (AID 1224836); further: nearly all actives have a fitted effect of over 45% in size
# Details: HepG2-CYP2B6-hCAR viability, CellTiter-Fluor, 23 h, PK11195 added to every well; series mostly up to 92.4 µM
# From the text: U.S. Tox21 Program National Center for Advancing Translational Sciences [NCATS] NIH Chemical Genomics Center [NCGC] U.S. Environmental Protection Agency [EPA] National Institutes of Environmental Health Sciences [NIEHS] National Toxicology Program [NTP] U.S. Food and Drug Administration [FDA] Tox21 Assay Overview: The constitutive androstane receptor (CAR) is a nuclear receptor which regulates multiple drug metabolizing enzymes (DMEs) and transporters. Activating CAR will generally increase the transcription and subsequent translation of CYP2B6 and CYP3A4. These two DMEs represent about 50% of the drug metabolizing potential in the body. […] Recently, there have also been studies performed indicating CARs role in energy metabolism and cancer therapy. Therefore, inducing CARs activity could have a potential effect on diabetes and cancer. Identifying environmental toxins and compounds which modulate CAR, through the use of the Tox21 10K compound collection, will be an important step in determining the toxicity and potential therapeutic effects these factors will have on the human body. To differentiate true CAR agonists from cytotoxic substances, the assay is multiplexed with a cell viability assay.
# Tox21 Assay Protocol Summary: A double-stable (hCAR and CYP2B6-2.2kb) transfected cell line, derived from human hepatoma (HepG2) cells, was utilized for the duration of the quantitative high-throughput screens. The HepG2-CYP2B6-hCAR cells were dispensed at 2500 cells/4 uL/well in 1536-well white solid bottom plates using a Multidrop Combi. After the assay plates were incubated at 37 C/5% CO2 for 4 hrs, 23 nL of compounds at 15 concentrations (from 5-48 columns) or positive control (from 1 to 4 columns) were transferred to the assay plates using a Pintool station. One uL of PK11195 (final concentration = 0.75 uM) was added, using a Flying Reagent Dispenser, inside each well. After a 23 hr incubation period at 37 C/5% CO2, 1 uL of CellTiter-Fluor reagent was added into each well of the assay plates using a Flying Reagent Dispenser. The fluorescence intensity in the plates was then measured using a ViewLux plate reader.
# Potency means the concentration at half of the fitted maximal effect.
Structure (SMILES),Potency,"viability change, negative = cytotoxic"
CC/C=C\CC1=C(C)CCC1=O,inactive,–
CCCCNc1ccc(C(=O)OCCN(C)C)cc1,inactive,–
CC(C)CC(=O)O,inactive,–
Cc1cccc(C)c1NC(=O)c1ccccc1C(=O)O,inactive,–
CCN(CC)CC(=O)Nc1c(C)cccc1C,inactive,–
CCCCCCCCCCCCCC,inactive,–
COc1cc2c(cc1OC)C(=O)CC2,inactive,–
NS(=O)(=O)c1cc2c(cc1Cl)CN(C1CCCCC1)C2=O,inactive,–
O=C(O)c1cc(Br)c(O)c(Br)c1,inactive,–
CCC(CC)CO,inactive,–
O=C(O)Cc1cn(-c2ccccc2)nc1-c1ccc(Cl)cc1,inactive,–
CCCN1C[C@H](CSC)C[C@@H]2c3cccc4[nH]cc(c34)C[C@H]21,inactive,–
CC(C)CCCC(C)(C)O,inactive,–
CCCCCCCCSCC,inactive,–
O=C(OCC(COC(=O)c1cccnc1)(COC(=O)c1cccnc1)COC(=O)c1cccnc1)c1cccnc1,inactive,–
COc1nccnc1NS(=O)(=O)c1ccc(N)cc1,inactive,–
Cc1ccccc1OCC(O)CO (stereo not given),inactive,–
O=C(O)CCSSCCC(=O)O,inactive,–
Cc1nc2n(c(=O)c1CCN1CCC(c3noc4cc(F)ccc34)CC1)CCC[C@H]2O,–,2.64% [at 19 µM]
CCC(C=O)CC,inactive,–

Structure (SMILES),Potency,"viability change, negative = cytotoxic"
O=C(NCC(O)CO)c1c(I)c(C(=O)NCC(O)CO)c(I)c(N(CCO)C(=O)CO)c1I (stereo not given),inactive,–
O=C(OCC1(COC(=O)c2cccnc2)CCCC(COC(=O)c2cccnc2)(COC(=O)c2cccnc2)C1O)c1cccnc1,inactive,–
Cc1cccc(C)c1OCC(C)N (stereo not given),inactive,–
CCn1ccc(NS(=O)(=O)c2ccc(N)cc2)nc1=O,inactive,–
O=C(O)Cc1ccc(Cl)cc1Cl,inactive,–
CCN(C)C(=O)Oc1cccc([C@H](C)N(C)C)c1,inactive,–
O=C(CCN1CCN(CCO)CC1)N1c2ccccc2Sc2ccc(C(F)(F)F)cc21,inactive,–
CCCCCOC(=O)CCC,inactive,–
Cc1cc(Cl)c(C)cc1Cl,inactive,–
COc1ccc(S(=O)(=O)N2c3ccc(Cl)cc3[C@@](O)(c3ccccc3Cl)[C@H]2C(=O)N2CCC[C@@H]2C(N)=O)cc1OC,inactive,–
Cc1cccc2nccnc12,inactive,–
Cc1ccc(S(=O)(=O)O)c(C)c1,inactive,–
Cc1ccc2ccc(Cl)cc2n1,inactive,–
COc1cc(N)ccc1C,inactive,–
O=C(O)c1ccc(Cl)cc1Cl,inactive,–
Nc1ccc([N+](=O)[O-])c(N)c1,53.1 µM (active),–
C[C@H](CCC(=O)O)[C@H]1CC[C@H]2[C@@H]3C(=O)C[C@@H]4CC(=O)CC[C@]4(C)[C@H]3CC(=O)[C@]12C,inactive,–
COc1cc(C(=S)N2CCOCC2)cc(OC)c1OC,inactive,–
O=S(=O)(O)c1cc(O)c2ccc(Nc3ccccc3)cc2c1,inactive,–
CCN1CCc2nc(N)oc2CC1,inactive,–
